Compounds with a hit are over-represented: about 14% of the library has one in this group of screens.
USP17 block: blocks human USP17 ubiquitin-rhodamine cleavage | A8MUK1 | purified USP17, Ub-rhodamine cleavage fluorescence, 3 h | inhibition, % at 50 µM | 6.5% of 47,000 active
USP10 block: human USP10 deubiquitinase inhibition; inhibition, % at 20 µM; 1.1% of 47,000 active; purified USP10, Ub-rhodamine fluorescence, 60 min; AID 1645856
USP28 inh: human USP28 deubiquitinase inhibition. 3% of 47,000 active. Q96RU2. AID 1645857. purified USP28, Ub-rhodamine cleavage fluorescence, 30 min. inhibition, % at 25 µM
USP8 inh: inhibitors of human USP8 deubiquitinase. P40818. AID 1645853. purified USP8, Ub-rhodamine cleavage fluorescence, 30 min. 4.2% of 47,000 active. inhibition, % at 20 µM
USP30 block: blocks human USP30 ubiquitin-rhodamine cleavage. purified USP30, Ub-rhodamine cleavage fluorescence. inhibition, % at 25 µM. 5.3% of 47,000 active
Target sequence (Q70CQ3 whole entry, looked up): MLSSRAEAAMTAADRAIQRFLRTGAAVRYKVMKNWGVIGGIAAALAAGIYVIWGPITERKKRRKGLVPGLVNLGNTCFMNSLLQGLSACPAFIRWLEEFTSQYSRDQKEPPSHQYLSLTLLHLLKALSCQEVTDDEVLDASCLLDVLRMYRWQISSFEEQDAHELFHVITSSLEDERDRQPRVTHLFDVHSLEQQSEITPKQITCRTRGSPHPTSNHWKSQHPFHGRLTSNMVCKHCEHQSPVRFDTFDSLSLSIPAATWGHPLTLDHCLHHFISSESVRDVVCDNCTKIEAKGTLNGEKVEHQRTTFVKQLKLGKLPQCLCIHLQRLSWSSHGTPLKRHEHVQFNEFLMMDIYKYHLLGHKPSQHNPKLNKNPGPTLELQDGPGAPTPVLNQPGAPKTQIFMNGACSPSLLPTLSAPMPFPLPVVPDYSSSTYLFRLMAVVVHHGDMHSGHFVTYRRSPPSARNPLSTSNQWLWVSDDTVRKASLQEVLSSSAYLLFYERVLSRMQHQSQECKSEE
Starred values were filed as active, the others as inactive; i = inactive; x = no result shown. Rule as the data show it: active = inhibition above about 30%; inactive = the rest.

SMILES	USP17 block	USP10 block	USP28 inh	USP8 inh	USP30 block
CCC(CC)C(=O)c1c[nH]c(C(=O)NCc2cccs2)c1	27	0	0	5	38*
Cc1ccc(Nc2nc(C(=O)NCc3ccc4c(c3)OCO4)cc3occc23)cc1Cl	66*	7	-14	76*	-133
COc1c(O)c2c(=O)cc(OC)c3c4c(OC)cc(=O)c5c6c(c7c(c(c1[C@@H](C(C)O)[C@@H]7C(C)O)c23)c54)OCO6 (some centres undefined)	-162	-9	-177	-310	i
O=C(Nc1ccccc1C(=O)NC1CCSC1)c1ccc([N+](=O)[O-])cc1 (centres undefined)	46*	15	9	11	45*
CCOc1ccc(NS(=O)(=O)c2cc(C(=O)N3CCOCC3)ccc2Cl)cc1	0	4	6	0	12
CCN(CC)S(=O)(=O)c1cccc(NC(=O)COC(=O)c2ccc3ccccc3n2)c1	-62	-1	-50	-14	-261
Cc1ccccc1CN1CCC(C2CCCCCN2C(=O)C2CCOCC2)CC1 (centres undefined)	-18	-6	-18	-10	-28
CC(C)(C)c1cc(C[C@@H]2C[C@H](NC(=O)N3CCOCC3)C2(C)C)no1	39*	1	16	23	69*
CNC(=O)c1c2n(c3ncccc13)CCN(S(=O)(=O)c1ccc(C(C)(C)C)cc1)C2	-24	-2	-16	0	-32
Cc1cc(C)cc(-n2ccn3cc(-c4cccc(Cl)c4)nc3c2=O)c1	45*	4	-5	25	-35
N#Cc1c2n(c(=O)n(CCOc3ccccc3F)c1=O)CCC2	1	-5	2	33*	-42
CCOC(=O)Cn1c(=O)n(Cc2ccccc2)c(=O)c2ccccc21	-12	0	-11	2	-8
O=C1C(NS(=O)(=O)Cc2cccc(F)c2)CCN1c1ccc(F)cc1 (centres undefined)	43*	1	11	-10	-3
Cc1cccc(OCC(=O)Nc2cc(F)c3nc(N4CCOCC4)ccc3c2)c1	-12	-10	-51	60*	-139
Cc1ccc(-c2nc(NC(=O)Nc3ccc(C(F)(F)F)cc3)sc2C)cc1Cl	33*	13	-2	7	5
Fc1cccc(Cn2cc(-c3noc(-c4cccnc4)n3)nn2)c1	63*	3	-3	21	-5
OC(CN1CCN(c2ncccn2)CC1)c1ccc(Cl)cc1 (centres undefined)	-3	0	-31	0	-3
Cc1ccc(NC(=O)c2nnn(-c3cccc(F)c3)c2C)cc1C	13	3	20	16	12
CN1CCN(C(=O)c2ccc(-c3ccc(NCc4ccccc4)nn3)cc2)CC1	7	-4	0	-209	1
O=C(Cc1ccc(-n2c(=O)c3ccccc3n(Cc3cccc([N+](=O)[O-])c3)c2=O)cc1)NC1CCCC1	23	36*	14	26	21
Fc1ccc(-c2nc(C3CC3)ncc2-c2nnnn2-c2ccccc2)c(F)c1	12	3	13	3	19
Cc1nc(N2CCN(C)CC2)ncc1C(=O)NCCC1=CCCCC1	-18	0	-9	-4	-26
O=C(Nc1ccc2c(c1)OCO2)C1CC(=O)N(CCc2ccccc2)C1 (centres undefined)	44*	-2	9	56*	6
CC(=O)c1cc2c(cc1NC(=O)Cn1cc3c(n1)CCCC3)OCO2	15	3	-9	-8	-65
Cc1ccc(COc2ccc(C3CC(=O)Nc4nc(C)[nH]c(=O)c43)cc2)cc1 (centres undefined)	-5	2	1	-4	2
SMILES	USP17 block	USP10 block	USP28 inh	USP8 inh	USP30 block
O=C(Nc1cccc(N2CCCC2=O)c1)c1cccc2cccnc12	56*	4	-1	2	12
O=c1cc(CN2CCc3ccccc3C2)nc2nc(NCc3ccc(Cl)cc3)[nH]n12	28	9	30*	-85	49*
COc1cc(OC)cc(-c2nc(-c3cn(-c4cccc(F)c4)nn3)no2)c1	1	5	22	62*	65*
COc1cccc(Cn2cnc3c(NS(=O)(=O)c4ccc(Cl)cc4)c(C)c(C)cc32)c1	11	18	0	49*	-1
Cn1c(SCC(=O)Nc2ccc3c(c2)OCCO3)nnc1C(F)(F)F	-1	1	10	-11	2
COc1ccc(NC(=O)C2[C@@H]3C(=O)N(c4ccc5c(c4)OCO5)C(=O)[C@@H]3[C@H]3c4ccccc4C=CN23)cc1 (some centres undefined)	5	-5	8	55*	-179
O=C(c1ccccc1-n1cnnn1)N1CCN(c2ccccc2F)CC1	6	-1	6	-10	7
O=C(CCn1c(=O)c2ccccc2n(CC(=O)Nc2ccc3c(c2)OCCO3)c1=O)NCCc1ccccc1	48*	21	-2	6	4
Cn1c(=O)c(-c2ccc(C(=O)NCc3ccc4c(c3)OCO4)cc2)nc2cccnc21	28	19	24	40*	2
COc1cc(Nc2cc(C)nc3nc(Cc4cccc(F)c4)nn23)cc(OC)c1	23	-5	0	-11	-15
CCS(=O)(=O)N1Cc2ccccc2CC1C(=O)N=c1sc2ccccc2n1C (centres undefined)	0	-7	8	-7	-101
CN(C)CCCNC(=O)c1cc2cn(C3CCCC3)cc2s1	6	-3	-4	63*	-37
COc1ccc(NC(=O)CSc2ncnc3c2oc2ccccc23)c(OC)c1	32*	0	11	0	20
Cc1cc(NCCc2ccc(Cl)cc2)n2nc(C)nc2n1	-14	1	-3	-47	-9
O=C(COC(=O)c1cc(Cl)c2c(c1)OCO2)Nc1ccc2[nH]c(=O)[nH]c2c1	57*	29	51*	17	-27
O=C(O)c1cccc(S(=O)(=O)NCc2ccc3c(c2)OCO3)c1	9	1	9	3	35*
COc1cccc(C2Nc3ccccc3C(=O)N2c2ccccc2C)c1OC (centres undefined)	-1	2	11	11	15
O=C(O)c1cccc(NC(=O)C2c3ccccc3Oc3ccccc32)c1	-1	5	0	-15	-12
Cc1cc(N2CCCCC2)nc2ccc(NC(=O)c3ccncc3)cc12	-7	-3	38*	-9	-33
COc1cccc(S(=O)(=O)N2CC[C@@H]3[C@H]2C(=O)N(C)[C@@H](C)C(=O)N3C)c1	14	0	13	32*	19
CCCn1c(=O)c2nscc2n(CC(=O)N2CCCC2)c1=O	9	0	4	21	10
Brc1ccc(OCCSc2nnnn2-c2ccccc2)cc1	0	10	0	8	7
COc1ccc(-c2ocnc2C(=O)NCc2ccc(F)cc2)cc1	12	0	55*	14	-4
CCOc1ccc(CN2C(=O)c3ccccc3C2C(=O)NCc2ccccc2OC)cc1 (centres undefined)	40*	1	15	17	33*
Cc1sc(NC(=O)CN(C)C2CCCCC2)nc1-c1ccc2c(c1)CCN2C(=O)c1ccccc1F	16	-3	9	38*	-38
CCc1[nH]c(=O)cc2cc(OC)c(OC)cc12	94*	79*	97*	91*	82*

Screens as filed in PubChem BioAssay.
